Results as given in PMC7862700, “An all-to-all approach to the identification of sequence-specific readers for epigenetic DNA modifications on cytosine”.

Legend:
Experiment in all cases: DAPPL (digital affinity profiling via proximity ligation, sequencing); 10 mM Tris-HCl pH 7.5, 50 mM NaCl, 1 mM DTT, 4% glycerol, room temperature, 30 min; GST-TFs on glutathione beads, 16-mer random dsDNA library, 0.1% formaldehyde crosslink after washing; high values mean tight binding
FLI1 = target: T1, FLI1 (Homo sapiens, UniProt Q01543 1-452); conditions: protein: recombinant; tags: N-terminal GST; dsDNA, one strand shown
T1 sequence: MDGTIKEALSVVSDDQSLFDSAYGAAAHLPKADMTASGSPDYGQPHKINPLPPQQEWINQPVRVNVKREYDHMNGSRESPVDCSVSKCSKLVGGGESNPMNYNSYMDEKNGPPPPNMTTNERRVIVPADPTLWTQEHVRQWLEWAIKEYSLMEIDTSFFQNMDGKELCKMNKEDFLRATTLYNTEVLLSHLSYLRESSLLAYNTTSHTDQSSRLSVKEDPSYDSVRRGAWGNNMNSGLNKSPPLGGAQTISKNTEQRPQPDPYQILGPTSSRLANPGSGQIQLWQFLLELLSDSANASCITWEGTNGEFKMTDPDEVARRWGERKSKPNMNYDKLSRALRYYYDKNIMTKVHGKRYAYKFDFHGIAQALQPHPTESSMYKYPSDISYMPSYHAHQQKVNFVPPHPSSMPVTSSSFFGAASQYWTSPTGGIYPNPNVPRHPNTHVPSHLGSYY
How it was run: (§1)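 After expression in yeast as GST fusions, human transcription factors were bound to glutathione beads, DNA-barcoded and mixed with a tag-only sample. The pools were incubated with 200 nmole of a 16-mer random double-stranded DNA library in Tris/NaCl/DTT/glycerol buffer (30 min, room temperature), washed and crosslinked with 0.1% formaldehyde. Proximity ligation with BsaI/T4 ligase ran for 1 h at 37 °C, before PCR amplification and sequencing on an Illumina NextSeq500. Binding signal is a hexamer's read frequency for a factor divided by its frequency for the tag-only sample.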

ELK1 = target: T2, ELK1 (Homo sapiens, UniProt P19419 1-428); conditions: protein: recombinant; tags: N-terminal GST; dsDNA, one strand shown
T2 sequence: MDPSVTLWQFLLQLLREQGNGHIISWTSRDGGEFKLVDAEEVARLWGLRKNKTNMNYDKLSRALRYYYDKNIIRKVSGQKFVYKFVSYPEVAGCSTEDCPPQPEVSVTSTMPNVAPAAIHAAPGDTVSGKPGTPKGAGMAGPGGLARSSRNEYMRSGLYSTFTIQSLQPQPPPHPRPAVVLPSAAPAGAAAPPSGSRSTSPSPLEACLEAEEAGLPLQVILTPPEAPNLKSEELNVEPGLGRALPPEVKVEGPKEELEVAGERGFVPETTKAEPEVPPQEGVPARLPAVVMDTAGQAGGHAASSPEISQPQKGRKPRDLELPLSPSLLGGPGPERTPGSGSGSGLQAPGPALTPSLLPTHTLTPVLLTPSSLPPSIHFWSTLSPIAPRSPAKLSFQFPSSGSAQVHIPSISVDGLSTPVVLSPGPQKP
How it was run: as §1

GABPA = target: T3, GABPA (Homo sapiens, UniProt Q06546 1-454); conditions: protein: recombinant; tags: N-terminal GST; dsDNA, one strand shown
T3 sequence: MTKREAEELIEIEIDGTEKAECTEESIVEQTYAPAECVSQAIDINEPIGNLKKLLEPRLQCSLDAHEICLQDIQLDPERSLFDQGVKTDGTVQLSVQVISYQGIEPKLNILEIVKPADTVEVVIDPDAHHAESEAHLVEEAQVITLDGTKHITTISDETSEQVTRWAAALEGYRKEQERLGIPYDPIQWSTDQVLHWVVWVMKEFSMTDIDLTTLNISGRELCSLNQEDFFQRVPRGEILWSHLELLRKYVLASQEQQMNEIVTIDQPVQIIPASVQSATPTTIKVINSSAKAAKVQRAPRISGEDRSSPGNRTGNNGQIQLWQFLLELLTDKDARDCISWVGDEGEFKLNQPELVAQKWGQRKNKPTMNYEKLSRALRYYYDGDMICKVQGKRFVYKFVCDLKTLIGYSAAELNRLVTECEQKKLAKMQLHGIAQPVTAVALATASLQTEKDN
How it was run: as §1

ERG = target: T4, ERG (Homo sapiens, UniProt P11308 1-479); conditions: protein: recombinant; tags: N-terminal GST; dsDNA, one strand shown
T4 sequence: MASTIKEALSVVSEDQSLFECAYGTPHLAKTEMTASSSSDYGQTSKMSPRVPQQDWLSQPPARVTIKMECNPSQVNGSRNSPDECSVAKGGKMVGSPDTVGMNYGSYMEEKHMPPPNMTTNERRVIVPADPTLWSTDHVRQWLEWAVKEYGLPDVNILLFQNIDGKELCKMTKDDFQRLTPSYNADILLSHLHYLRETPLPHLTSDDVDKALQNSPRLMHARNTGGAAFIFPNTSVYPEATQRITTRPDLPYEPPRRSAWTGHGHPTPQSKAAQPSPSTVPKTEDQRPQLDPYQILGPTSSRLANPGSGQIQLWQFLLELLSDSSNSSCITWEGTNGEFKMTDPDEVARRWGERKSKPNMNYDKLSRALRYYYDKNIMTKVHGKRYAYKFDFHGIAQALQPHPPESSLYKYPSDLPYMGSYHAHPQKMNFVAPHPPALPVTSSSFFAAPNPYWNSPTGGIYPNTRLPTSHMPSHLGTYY
How it was run: as §1

ELF1 = ELF1 (Homo sapiens, UniProt P32519 1-619); conditions: protein: recombinant; tags: N-terminal GST; dsDNA, one strand shown
How it was run: as §1

EHF = target: T5, EHF (Homo sapiens, UniProt Q9NZC4 1-300); conditions: protein: recombinant; tags: N-terminal GST; dsDNA, one strand shown
T5 sequence: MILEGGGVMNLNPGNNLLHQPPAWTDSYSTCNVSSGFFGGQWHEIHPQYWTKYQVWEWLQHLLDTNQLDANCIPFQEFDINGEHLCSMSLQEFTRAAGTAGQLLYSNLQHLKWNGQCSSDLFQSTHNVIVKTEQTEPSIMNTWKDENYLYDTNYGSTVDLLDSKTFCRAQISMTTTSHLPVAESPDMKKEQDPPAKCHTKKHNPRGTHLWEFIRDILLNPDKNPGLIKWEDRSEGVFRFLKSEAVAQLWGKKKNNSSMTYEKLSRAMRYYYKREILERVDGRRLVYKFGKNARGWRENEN
How it was run: as §1

SPI1 = SPI1 (Homo sapiens, UniProt P17947 1-270); conditions: protein: recombinant; tags: N-terminal GST; dsDNA, one strand shown
How it was run: as §1

SPIB = SPIB (Homo sapiens, UniProt Q01892 1-262); conditions: protein: recombinant; tags: N-terminal GST; dsDNA, one strand shown
How it was run: as §1

ELK3 = target: T6, ELK3 (Homo sapiens, UniProt P41970 1-407); conditions: protein: recombinant; tags: N-terminal GST; dsDNA, one strand shown
T6 sequence: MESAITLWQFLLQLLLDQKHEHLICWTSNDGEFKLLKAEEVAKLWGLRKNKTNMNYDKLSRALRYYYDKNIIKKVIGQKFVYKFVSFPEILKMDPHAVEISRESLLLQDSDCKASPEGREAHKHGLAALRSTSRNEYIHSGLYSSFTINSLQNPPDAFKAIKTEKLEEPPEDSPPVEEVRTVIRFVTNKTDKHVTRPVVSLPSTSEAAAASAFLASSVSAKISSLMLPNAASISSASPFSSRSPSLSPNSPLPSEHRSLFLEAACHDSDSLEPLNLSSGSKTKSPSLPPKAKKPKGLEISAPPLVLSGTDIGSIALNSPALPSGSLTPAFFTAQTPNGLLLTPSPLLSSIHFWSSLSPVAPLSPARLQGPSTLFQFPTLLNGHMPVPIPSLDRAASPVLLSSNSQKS
How it was run: as §1

FEV = target: T7, FEV (Homo sapiens, UniProt Q99581 1-238); conditions: protein: recombinant; tags: N-terminal GST; dsDNA, one strand shown
T7 sequence: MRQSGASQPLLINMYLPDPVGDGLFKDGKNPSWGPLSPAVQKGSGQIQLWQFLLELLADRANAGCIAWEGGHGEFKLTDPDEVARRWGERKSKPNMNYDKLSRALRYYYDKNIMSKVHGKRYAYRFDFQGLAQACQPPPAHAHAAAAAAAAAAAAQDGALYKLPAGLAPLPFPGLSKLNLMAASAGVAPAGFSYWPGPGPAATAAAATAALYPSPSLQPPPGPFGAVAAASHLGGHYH
How it was run: as §1

ETV5 = ETV5 (Homo sapiens, UniProt P41161 1-510); conditions: protein: recombinant; tags: N-terminal GST; dsDNA, one strand shown
How it was run: as §1

HSF1 = HSF1 (Homo sapiens, UniProt Q00613 1-529); conditions: protein: recombinant; tags: N-terminal GST; chain copies: 3; dsDNA, one strand shown
How it was run: as §1

SPIC = target: T8, SPIC (Homo sapiens, UniProt Q8N5J4 1-248); conditions: protein: recombinant; tags: N-terminal GST; dsDNA, one strand shown
T8 sequence: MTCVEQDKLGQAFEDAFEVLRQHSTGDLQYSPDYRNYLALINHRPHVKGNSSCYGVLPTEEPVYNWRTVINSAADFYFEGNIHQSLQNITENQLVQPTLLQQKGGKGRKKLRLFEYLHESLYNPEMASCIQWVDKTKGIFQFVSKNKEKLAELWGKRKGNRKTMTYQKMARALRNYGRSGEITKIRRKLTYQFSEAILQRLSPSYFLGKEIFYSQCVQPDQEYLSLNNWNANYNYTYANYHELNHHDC
How it was run: as §1

ELF4 = ELF4 (Homo sapiens, UniProt Q99607 1-663); conditions: protein: recombinant; tags: N-terminal GST; dsDNA, one strand shown
How it was run: as §1

ELK4 = target: T9, ELK4 (Homo sapiens, UniProt P28324-2 1-405); conditions: protein: recombinant; tags: N-terminal GST; dsDNA, one strand shown
T9 sequence: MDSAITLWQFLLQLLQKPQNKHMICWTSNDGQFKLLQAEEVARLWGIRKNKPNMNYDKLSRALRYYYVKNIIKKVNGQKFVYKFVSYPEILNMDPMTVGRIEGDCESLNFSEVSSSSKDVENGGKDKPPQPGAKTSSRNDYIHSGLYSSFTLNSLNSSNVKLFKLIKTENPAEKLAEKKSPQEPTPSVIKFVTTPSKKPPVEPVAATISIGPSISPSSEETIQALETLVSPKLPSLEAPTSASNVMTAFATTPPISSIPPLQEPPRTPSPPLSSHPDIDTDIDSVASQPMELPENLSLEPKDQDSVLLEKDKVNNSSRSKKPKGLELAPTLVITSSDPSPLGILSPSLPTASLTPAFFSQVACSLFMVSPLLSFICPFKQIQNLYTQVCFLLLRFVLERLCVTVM
How it was run: as §1

ETV2 = target: T10, ETV2 (Homo sapiens, UniProt O00321 1-342); conditions: protein: recombinant; tags: N-terminal GST; dsDNA, one strand shown
T10 sequence: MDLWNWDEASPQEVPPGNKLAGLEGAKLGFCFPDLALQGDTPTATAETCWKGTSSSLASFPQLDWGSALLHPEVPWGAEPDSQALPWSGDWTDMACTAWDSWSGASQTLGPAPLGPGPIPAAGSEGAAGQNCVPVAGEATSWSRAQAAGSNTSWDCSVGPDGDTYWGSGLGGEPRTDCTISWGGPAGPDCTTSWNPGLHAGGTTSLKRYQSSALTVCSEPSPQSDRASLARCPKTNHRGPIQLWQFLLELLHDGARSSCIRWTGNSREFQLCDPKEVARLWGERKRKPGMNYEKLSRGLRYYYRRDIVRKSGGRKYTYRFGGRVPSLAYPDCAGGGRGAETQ
How it was run: as §1

ELF3 = target: T11, ELF3 (Homo sapiens, UniProt P78545 1-371); conditions: protein: recombinant; tags: N-terminal GST; dsDNA, one strand shown
T11 sequence: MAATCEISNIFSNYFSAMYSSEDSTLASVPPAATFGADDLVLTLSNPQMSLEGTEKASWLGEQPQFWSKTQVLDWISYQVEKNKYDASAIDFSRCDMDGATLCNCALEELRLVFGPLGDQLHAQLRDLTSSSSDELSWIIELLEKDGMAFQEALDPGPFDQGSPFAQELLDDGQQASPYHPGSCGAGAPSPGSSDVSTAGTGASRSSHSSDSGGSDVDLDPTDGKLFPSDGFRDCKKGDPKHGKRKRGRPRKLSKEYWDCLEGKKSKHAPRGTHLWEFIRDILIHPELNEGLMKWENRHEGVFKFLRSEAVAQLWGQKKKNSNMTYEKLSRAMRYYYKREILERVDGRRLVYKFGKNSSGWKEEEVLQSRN
How it was run: as §1

CRX = CRX (Homo sapiens, UniProt O43186 1-299); conditions: protein: recombinant; tags: N-terminal GST; dsDNA, one strand shown
How it was run: as §1

ETV1 = ETV1 (Homo sapiens, UniProt P50549 1-477); conditions: protein: recombinant; tags: N-terminal GST; dsDNA, one strand shown
How it was run: as §1

Sequence of ETV1 (P50549 whole entry): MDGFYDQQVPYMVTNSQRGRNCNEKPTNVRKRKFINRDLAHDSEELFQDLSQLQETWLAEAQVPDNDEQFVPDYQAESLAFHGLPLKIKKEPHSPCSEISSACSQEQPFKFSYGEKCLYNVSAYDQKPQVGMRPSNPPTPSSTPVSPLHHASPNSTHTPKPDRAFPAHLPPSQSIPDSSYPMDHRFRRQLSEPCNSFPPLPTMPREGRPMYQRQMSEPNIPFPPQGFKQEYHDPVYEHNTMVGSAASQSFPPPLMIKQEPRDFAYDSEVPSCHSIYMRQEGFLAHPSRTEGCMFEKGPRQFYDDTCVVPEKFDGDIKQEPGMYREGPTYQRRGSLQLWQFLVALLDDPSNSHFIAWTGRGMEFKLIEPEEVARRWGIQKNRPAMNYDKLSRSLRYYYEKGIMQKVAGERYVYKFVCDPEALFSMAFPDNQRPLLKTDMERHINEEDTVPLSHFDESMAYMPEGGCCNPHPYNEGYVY
Sequence of ELF1 (P32519 whole entry): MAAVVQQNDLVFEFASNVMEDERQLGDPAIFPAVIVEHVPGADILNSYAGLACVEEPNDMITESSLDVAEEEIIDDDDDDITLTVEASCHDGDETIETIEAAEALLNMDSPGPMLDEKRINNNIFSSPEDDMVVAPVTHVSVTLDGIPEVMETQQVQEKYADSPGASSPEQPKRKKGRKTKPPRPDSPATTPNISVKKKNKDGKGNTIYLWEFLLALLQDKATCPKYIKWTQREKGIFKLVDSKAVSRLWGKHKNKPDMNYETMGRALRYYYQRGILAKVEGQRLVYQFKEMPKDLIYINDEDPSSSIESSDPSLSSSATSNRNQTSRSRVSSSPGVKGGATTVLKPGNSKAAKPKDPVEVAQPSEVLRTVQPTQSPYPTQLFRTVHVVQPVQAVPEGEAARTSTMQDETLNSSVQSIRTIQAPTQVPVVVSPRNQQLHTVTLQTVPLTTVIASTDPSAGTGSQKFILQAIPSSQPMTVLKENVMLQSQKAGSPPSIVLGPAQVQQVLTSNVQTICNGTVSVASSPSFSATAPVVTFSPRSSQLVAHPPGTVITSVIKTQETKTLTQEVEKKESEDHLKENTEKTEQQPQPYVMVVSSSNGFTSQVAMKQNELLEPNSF
Sequence of CRX (O43186 whole entry): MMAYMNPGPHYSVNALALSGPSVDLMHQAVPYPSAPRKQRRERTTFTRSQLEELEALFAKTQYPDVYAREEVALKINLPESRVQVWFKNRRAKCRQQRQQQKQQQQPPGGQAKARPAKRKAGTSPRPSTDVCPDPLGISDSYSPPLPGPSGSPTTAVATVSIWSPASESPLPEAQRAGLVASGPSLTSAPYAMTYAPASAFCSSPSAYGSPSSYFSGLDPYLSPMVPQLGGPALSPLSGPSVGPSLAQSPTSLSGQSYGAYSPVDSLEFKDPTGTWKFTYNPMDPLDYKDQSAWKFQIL
Sequence of SPIB (Q01892 whole entry): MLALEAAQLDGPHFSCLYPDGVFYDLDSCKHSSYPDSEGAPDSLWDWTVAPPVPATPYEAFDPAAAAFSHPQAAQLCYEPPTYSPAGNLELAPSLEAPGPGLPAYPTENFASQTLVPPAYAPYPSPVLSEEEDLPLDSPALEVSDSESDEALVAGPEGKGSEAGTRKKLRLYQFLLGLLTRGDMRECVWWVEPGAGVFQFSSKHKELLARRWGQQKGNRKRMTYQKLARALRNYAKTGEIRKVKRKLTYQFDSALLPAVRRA
Sequence of ETV5 (P41161 whole entry): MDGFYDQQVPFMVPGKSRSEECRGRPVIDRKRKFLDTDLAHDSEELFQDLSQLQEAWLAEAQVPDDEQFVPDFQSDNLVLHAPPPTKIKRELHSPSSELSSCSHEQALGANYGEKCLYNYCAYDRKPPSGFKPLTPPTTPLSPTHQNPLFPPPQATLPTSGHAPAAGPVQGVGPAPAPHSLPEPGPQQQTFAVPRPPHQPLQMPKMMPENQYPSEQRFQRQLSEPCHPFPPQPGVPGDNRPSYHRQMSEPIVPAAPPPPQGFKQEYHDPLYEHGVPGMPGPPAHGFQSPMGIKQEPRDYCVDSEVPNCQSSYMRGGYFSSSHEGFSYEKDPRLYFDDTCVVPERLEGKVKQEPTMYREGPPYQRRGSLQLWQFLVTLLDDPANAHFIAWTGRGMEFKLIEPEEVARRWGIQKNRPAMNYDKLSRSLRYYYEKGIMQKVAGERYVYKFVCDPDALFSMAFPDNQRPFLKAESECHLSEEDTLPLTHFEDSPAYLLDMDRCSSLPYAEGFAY
Sequence of ELF4 (Q99607 whole entry): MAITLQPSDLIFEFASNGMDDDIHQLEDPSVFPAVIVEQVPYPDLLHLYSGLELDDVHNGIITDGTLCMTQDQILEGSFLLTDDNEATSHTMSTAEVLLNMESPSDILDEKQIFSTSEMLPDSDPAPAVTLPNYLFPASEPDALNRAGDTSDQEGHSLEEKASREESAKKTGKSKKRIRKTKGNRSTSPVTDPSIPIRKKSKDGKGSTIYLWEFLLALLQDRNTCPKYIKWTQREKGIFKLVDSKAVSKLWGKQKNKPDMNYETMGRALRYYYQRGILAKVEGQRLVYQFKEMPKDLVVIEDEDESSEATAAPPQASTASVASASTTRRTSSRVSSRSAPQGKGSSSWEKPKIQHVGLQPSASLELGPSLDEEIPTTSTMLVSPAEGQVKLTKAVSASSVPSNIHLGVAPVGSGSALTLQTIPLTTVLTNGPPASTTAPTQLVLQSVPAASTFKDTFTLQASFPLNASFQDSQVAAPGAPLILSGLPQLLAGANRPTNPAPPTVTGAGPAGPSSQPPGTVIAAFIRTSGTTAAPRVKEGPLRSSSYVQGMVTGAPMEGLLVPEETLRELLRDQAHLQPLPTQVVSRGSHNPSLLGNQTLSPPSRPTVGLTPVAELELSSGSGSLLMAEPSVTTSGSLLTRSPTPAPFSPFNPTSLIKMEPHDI
Sequence of HSF1 (Q00613 whole entry): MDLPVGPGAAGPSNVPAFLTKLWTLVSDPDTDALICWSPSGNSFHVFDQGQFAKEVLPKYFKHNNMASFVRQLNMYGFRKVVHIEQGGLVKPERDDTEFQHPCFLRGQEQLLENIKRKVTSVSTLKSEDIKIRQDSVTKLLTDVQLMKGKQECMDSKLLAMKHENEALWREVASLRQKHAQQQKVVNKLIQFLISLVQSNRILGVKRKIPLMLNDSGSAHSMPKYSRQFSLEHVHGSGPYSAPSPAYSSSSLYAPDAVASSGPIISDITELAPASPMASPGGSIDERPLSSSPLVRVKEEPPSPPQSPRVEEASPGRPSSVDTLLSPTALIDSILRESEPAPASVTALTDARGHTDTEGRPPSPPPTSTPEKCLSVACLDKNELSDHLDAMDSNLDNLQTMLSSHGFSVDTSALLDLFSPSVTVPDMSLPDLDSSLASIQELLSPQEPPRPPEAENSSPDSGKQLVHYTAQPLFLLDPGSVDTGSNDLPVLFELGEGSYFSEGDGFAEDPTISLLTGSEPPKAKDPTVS

## AACACT
FLI1
  binding signal: 1.27 fold enrichment (6-mer frequency, TF over GST control)
ELK1
  binding signal: 1.38 fold enrichment (6-mer frequency, TF over GST control)
GABPA
  binding signal: 1.32 fold enrichment (6-mer frequency, TF over GST control)
ERG
  binding signal: 1.31 fold enrichment (6-mer frequency, TF over GST control)
ELF1
  binding signal: 1.32 fold enrichment (6-mer frequency, TF over GST control)
EHF
  binding signal: 1.35 fold enrichment (6-mer frequency, TF over GST control)
SPI1
  binding signal: 1.36 fold enrichment (6-mer frequency, TF over GST control)
SPIB
  binding signal: 1.31 fold enrichment (6-mer frequency, TF over GST control)
ELK3
  binding signal: 1.23 fold enrichment (6-mer frequency, TF over GST control)
FEV
  binding signal: 1.26 fold enrichment (6-mer frequency, TF over GST control)
ETV5
  binding signal: 1.28 fold enrichment (6-mer frequency, TF over GST control)
HSF1
  binding signal: 1.18 fold enrichment (6-mer frequency, TF over GST control)
SPIC
  binding signal: 1.52 fold enrichment (6-mer frequency, TF over GST control)
ELF4
  binding signal: 1.3 fold enrichment (6-mer frequency, TF over GST control)
ELK4
  binding signal: 1.29 fold enrichment (6-mer frequency, TF over GST control)
ETV2
  binding signal: 1.26 fold enrichment (6-mer frequency, TF over GST control)
ELF3
  binding signal: 1.23 fold enrichment (6-mer frequency, TF over GST control)
CRX
  binding signal: 1.14 fold enrichment (6-mer frequency, TF over GST control)
ETV1
  binding signal: 1.25 fold enrichment (6-mer frequency, TF over GST control)
